PubChem BioAssay (NCATS)
Results filed as inconclusive are left out. Activity calls are given as the source filed them. Calls come from the whole dose curve; as a rule, active = well fitted inhibition curve with a large enough effect; inconclusive = small, poorly fitted or top-dose-only effect; inactive = flat fitted curve, though single readings scatter.

experiment: Primary qHTS for inhibitors of nuclear receptor binding SET domain protein 2 (NSD2) in an isogenic RCH-ACV NSD2 p.E1099K mutant (9B) (AID 1645876); settings: RCH-ACV (leukaemia line) NSD2 E1099K (9B) viability, CellTiter-Glo, 72 h; series mostly up to 44.9 µM; activity change, negative = viability loss: at the top concentration; note: nearly all actives have a fitted effect of over 70% in size
% is set by controls: 0 for no effect and ±100 for the full control effect.

Row | Compound | activity change, negative = viability loss | outcome
1 | CC1(C)CC[C@]2(C(=O)O)CC[C@]3(C)C(=CCC4[C@@]5(C)CC[C@H](O)C(C)(C)C5CC[C@]43C)C2C1 (some centres undefined) | -4% [at 17.3 µM] (inactive) | 
2 | CC(=O)OCC1=CCC2C(C)(C)CCCC2(C)C12CCC(C)(CC(=O)O)O2 (centres undefined) | -8.21% (inactive) | 
3 | CC(O)C(O)/C=C/C=C/C(=O)O[C@@H]1C=C(C(=O)O)[C@](O)(CO)[C@@]2(C)CCCC(C)(C)[C@H]12 (some centres undefined) | -4.85% [at 17.3 µM] (inactive) | 
4 | C=C(COC(=O)CC(C)C)C1Cc2cc(C(C)=O)ccc2O1 (centres undefined) | -4.96% (inactive) | 
5 | C=C(C)[C@@H]1CC[C@]2(C)CC[C@]3(C)C(CCC4[C@@]5(C)CC[C@H](O)C(C)(C)C5CC[C@]43C)C12 (some centres undefined) | -6.94% [at 17.3 µM] (inactive) | 
6 | CC1=C(CC/C(C)=C/C(=O)O)[C@@]2(C)CCCC(C)(C)C2CC1=O (some centres undefined) | -0.928% (inactive) | 
7 | C[C@@H]1CCC2C(C)(C)[C@H](O)[C@H](O)C[C@]2(C)[C@@]12Cc1c(O)cc3c(c1O2)CN(CCCC(=O)O)C3=O (some centres undefined) | -4.87% [at 17.3 µM] (inactive) | 
8 | CC1(C)CC[C@]2(C(=O)O[C@@H]3O[C@H](CO)[C@@H](O)[C@H](O)[C@H]3O)CC[C@]3(C)C(=CCC4[C@@]5(C)CC[C@H](O[C@@H]6O[C@H](C(=O)O)[C@@H](O)[C@H](O)[C@H]6OC6OC(CO)C(O)C(O)C6O)C(C)(C)C5CC[C@]43C)[C@@H]2C1 (some centres undefined) | 0.32% [at 9.23 µM] (inactive) | 
9 | CC(C)=CCC[C@@](C)(O)[C@H]1CC[C@]2(C)[C@@H]1[C@H](O)CC1[C@@]3(C)CC[C@H](O[C@@H]4O[C@H](CO)[C@@H](O)[C@H](O)[C@H]4O[C@@H]4O[C@H](CO)[C@@H](O)[C@H](O)[C@H]4O)C(C)(C)[C@@H]3CC[C@]12C (some centres undefined) |  | inactive [at 17.3 µM]
10 | COc1cc(/C=C/C(=O)O[C@H]2C[C@@H]3C(C(=O)O)=CO[C@@H](O[C@@H]4O[C@H](CO)[C@@H](O)[C@H](O)[C@H]4O)[C@@H]3[C@H]2C)ccc1O |  | inactive [at 17.3 µM]
11 | CC1CC=C2C1CC1(O)C(=O)CC2(C)C1(C)CO (centres undefined) | 4.64% (inactive) | 
12 | C[C@H]1/C=C/C=C/C=C/C=C/C=C/[C@@H](O)[C@H](C(=O)O)[C@H](O)C[C@H](O)CCC[C@H](O)C[C@H](O)C[C@H](O)[C@@H](C)C(=O)O[C@@H]1C | -3.61% [at 17.3 µM] (inactive) | 
13 | C=C(C)C1CCC2(C(=O)OC3OC(COC4OC(CO)C(O)C(O)C4O)C(OC4OC(C)C(O)C(O)C4O)C(O)C3O)CCC3(C(=O)O)C(CCC4C5(C)CCC(=O)C(C)(C)C5CCC43C)C12 (centres undefined) |  | inactive [at 9.23 µM]
14 | CC1(C)CCC[C@@]2(C)[C@H]1[C@H](O)C=C(CO)[C@]2(O)CO |  | inactive
15 | CCC(C)C(=O)OC[C@H]1O[C@H](O[C@H]2O[C@H](CO)[C@@H](O)[C@H](O)[C@H]2O)[C@H](O)[C@@H](O)[C@@H]1O (some centres undefined) | 1.78% [at 17.3 µM] (inactive) | 
16 | Cc1c(C)c(NCC(=O)N(C)C2CCN(Cc3ccc(C(N)=O)cc3)CC2)c(C)c(C)c1N | -10.4% (inactive) | 
17 | C=C1C(OC(C)=O)[C@@]23CCC4[C@](C)(C(=O)O)CCC[C@@]4(C)[C@]2(O)CC[C@H]1C3 (some centres undefined) | -8.22% (inactive) | 
18 | COc1ccc(C2(O)c3ccccc3NC(=O)C2OC)cc1 (centres undefined) | -13.2% (inactive) | 
19 | C[C@@H]1[C@H]2[C@H](O[C@@H]3O[C@H](CO)[C@@H](O)[C@H](O)[C@H]3O)OC=C(C(=O)O)[C@H]2C[C@@H]1OC(=O)/C=C/c1ccc(O)cc1 | 1.41% [at 17.3 µM] (inactive) | 
20 | CC1CCC2(C)CCC3(C)C(=CCC4C5(C)CCC(O)C(C)(C(=O)O)C5CCC43C)C2C1C (centres undefined) | -10.7% [at 17.3 µM] (inactive) | 

Row | Compound | activity change, negative = viability loss | outcome
21 | O=C(/C=C/c1ccc(O)cc1)OC[C@@]1(O)C=C[C@@H]2C(C(=O)O)=CO[C@@H](O[C@@H]3O[C@H](CO)[C@@H](O)[C@H](O)[C@H]3O)[C@@H]21 | -12.6% [at 17.3 µM] (inactive) | 
22 | CCc1cc(CC[C@]2(C3CCCC3)CC(O)=C(Cc3nc4nc(C)cc(C)n4n3)C(=O)O2)cc(CC)n1 | -10.4% (inactive) | 
23 | COCc1c(O)c(C(=O)O)c(C)c2c1OC(=O)c1c(C)cc(O)c(CO)c1O2 | -14.6% (inactive) | 
24 | O=C(O)CC/C=C\C[C@H]1CO[C@@H](c2ccccc2Cl)O[C@H]1c1ccccc1O | -0.517% (inactive) | 
25 | CC1OC(OC2C(OC3C(O[C@H]4CC[C@@]5(C)C(CC[C@]6(C)C5CC=C5C7CC(C)(C)CC(O)[C@]7(C)CC[C@]56C)C4(C)C)OC(C(=O)O)C(O)C3O)OCC(O)C2O)C(O)C(O)C1O (some centres undefined) |  | inactive [at 9.23 µM]
26 | COC(=O)CCC1(C)C(C(C)(C)O)C(O)CC2(C)Oc3c(C)c4c(c(OC)c3CC21)C(=O)OC4 (centres undefined) | -4.3% [at 17.3 µM] (inactive) | 
27 | C[C@@H]1O[C@@H](O[C@H]2[C@@H]3C=CO[C@@H](O[C@@H]4O[C@H](CO)[C@@H](O)[C@H](O)[C@H]4O)[C@@H]3[C@@]3(CO)O[C@@H]23)[C@H](OC(=O)/C=C/c2ccc(O)cc2)[C@H](O)[C@H]1O | -7.27% [at 17.3 µM] (inactive) | 
28 | C=CC(C)(CC/C=C(\C)C(=O)OC[C@H]1O[C@@H](OC(C)(C=C)CC/C=C(\C)C(=O)O[C@H]2[C@H](O)[C@@H](O)[C@H](OC(C)(C=C)CC/C=C(\C)C(=O)O)O[C@@H]2CO)[C@H](O)[C@@H](O)[C@@H]1O)O[C@@H]1O[C@H](CO)[C@@H](O)[C@H](O)[C@H]1O (some centres undefined) | -1.17% [at 9.23 µM] (inactive) | 
29 | CC(C)/C=C1/NC(=O)C(C(C)C)n2c1nc1c(O)cccc1c2=O (centres undefined) | -24.8% (inactive) | 
30 | COc1ccc(C2C(C(=O)O)C(C(=O)O)C2c2ccc(OC)cc2O[C@@H]2O[C@H](CO)[C@@H](O)[C@H](O)[C@H]2O)c(O[C@@H]2O[C@H](CO)[C@@H](O)[C@H](O)[C@H]2O)c1 (some centres undefined) | -12% [at 17.3 µM] (inactive) | 
31 | C=C1CC[C@@H]2[C@](C)(CO)[C@H](O[C@@H]3O[C@H](CO)[C@@H](O)[C@H](O)[C@H]3O)CC[C@@]2(C)[C@@H]1C/C=C1/C(=O)OC[C@H]1O | -22% [at 17.3 µM] (inactive) | 
32 | CC1(C)OC(=O)CC(O)C2(C)C1CC(=O)C1(C)C2C(O)CC2(C)C(c3ccoc3)OC(=O)C3OC321 (centres undefined) | -5.72% [at 17.3 µM] (inactive) | 
33 | CC1=COC(OC2OC(CO)C(O)C(O)C2O)C2C(CO)CC(OC(=O)/C=C/c3ccc(O)cc3)C12 (centres undefined) | 4.07% [at 17.3 µM] (inactive) | 
34 | C/C(=C\CCC(C)CCO)C(=O)OC[C@H]1O[C@@H](O[C@@H]2OC=C(C(=O)O)[C@H]3CC[C@](C)(O)[C@@H]23)C(O)[C@@H](O)C1O (some centres undefined) | 2.58% [at 17.3 µM] (inactive) | 
35 | C[C@@H]1CC[C@]2(C(=O)O[C@@H]3O[C@H](CO[C@@H]4O[C@H](CO)[C@@H](O)[C@H](O)[C@H]4O)[C@@H](O)[C@H](O)[C@H]3O)CC[C@]3(C)C(=CCC4[C@@]5(C)CC[C@H](O)[C@](C)(C(=O)O)C5CC[C@]43C)[C@@H]2[C@]1(C)O (some centres undefined) | -2.63% [at 9.23 µM] (inactive) | 
36 | C[C@@H]1C[C@@H](O)[C@@]2(CO)C(CO)=CCC[C@@H]2[C@@]12C[C@@H](c1ccoc1)OC2=O | -5.25% (inactive) | 
37 | COc1cc(/C=C/C(=O)OC[C@H]2O[C@@H](OC3CC(C)=C(C(=O)O)C(C)(C)C3)[C@H](O)[C@@H](O)[C@@H]2O)cc(OC)c1O (some centres undefined) | 2.34% [at 17.3 µM] (inactive) | 
38 | COc1cc(C(CO)CO[C@@H]2O[C@H](CO)[C@@H](O)[C@H](O)[C@H]2O)ccc1O (some centres undefined) | -5.58% (inactive) | 
39 | C/C=C1/[C@H](O[C@@H]2O[C@H](CO)[C@@H](O)[C@H](O)[C@H]2O)OC=C(C(=O)OC)[C@H]1CC(=O)OCCc1ccc(O)c(O)c1 | -17.9% [at 17.3 µM] (inactive) | 
